In PubChem BioAssay AID693 (University of Pittsburgh Molecular Library Screening Center, 2007):
In all, about 97,000 compounds went through this assay and about 130 (0.13%) were called active. Cut-off read from the data, not from the text of the source: active = inhibition above about 34% (passing the limit was not always enough); inactive = the rest. The sample as a whole holds a higher share of actives than the screen did.

What follows are molecules tested against Serine/threonine-protein kinase PLK1 (Homo sapiens) (UniProt P53350) (assay: Plk1 polo box domain binding inhibitors, primary screen, biochemical, fluorescence polarization (AID 693)). Conditions: Plk1 PBD phosphopeptide binding, hits give high values,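 tested at about 20 µM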.
Chain of Serine/threonine-protein kinase PLK1 (Homo sapiens) (P53350 whole entry, looked up, the tested form may be a part): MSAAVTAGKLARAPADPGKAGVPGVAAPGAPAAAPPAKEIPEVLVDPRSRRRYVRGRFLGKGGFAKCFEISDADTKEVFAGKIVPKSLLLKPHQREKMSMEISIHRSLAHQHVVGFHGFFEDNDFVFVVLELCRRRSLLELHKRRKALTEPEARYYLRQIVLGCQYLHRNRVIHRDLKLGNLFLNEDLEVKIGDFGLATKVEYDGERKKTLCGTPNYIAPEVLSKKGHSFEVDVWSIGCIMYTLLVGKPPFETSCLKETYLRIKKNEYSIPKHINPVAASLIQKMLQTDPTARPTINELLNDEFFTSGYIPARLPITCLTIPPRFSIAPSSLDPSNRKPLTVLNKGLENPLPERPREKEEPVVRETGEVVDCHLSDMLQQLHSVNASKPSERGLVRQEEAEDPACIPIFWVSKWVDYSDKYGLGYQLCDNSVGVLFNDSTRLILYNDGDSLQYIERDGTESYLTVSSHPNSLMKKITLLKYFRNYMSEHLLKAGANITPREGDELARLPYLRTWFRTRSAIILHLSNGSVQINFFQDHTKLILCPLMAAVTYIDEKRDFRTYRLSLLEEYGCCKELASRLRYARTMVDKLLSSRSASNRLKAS

| SMILES | inhibition |
| --- | --- |
| O=c1c2ccccc2nc2n1C(CSc1ccc(Cl)cc1)CN2 (centres undefined) | 23.7% (inactive) |
| COc1ccccc1-c1nc(C#N)c(N2CCC(C(N)=O)CC2)o1 | 33.2% (inactive) |
| COc1cc(C(=O)N2CCN(C/C=C/c3ccccc3)CC2)cc(OC)c1C | -11.1% (inactive) |
| O=C(COc1ccc(Cl)cc1)NCCC1=CCCCC1 | 14.2% (inactive) |
| COc1ccc(-c2nnc(SCC(=O)c3ccc4c(c3)OCCO4)o2)cc1 | -3.12% (inactive) |
| Clc1ccc(-c2cc(COc3ccccc3)no2)cc1Cl | -15.4% (inactive) |
| O=C(COC(=O)c1ccccc1SCC(=O)NC1CCCCC1)NC1CCCCC1 | 45.4% (inactive) |
| CC1CCC(N2CC(=O)N(Cc3ccc4c(c3)OCO4)C(c3ccc(F)cc3)C2=O)CC1 (centres undefined) | -19% (inactive) |
| Cc1c(NC(=O)CCCOc2ccccc2)cccc1[N+](=O)[O-] | 6.93% (inactive) |
| CCC(C)c1ccc(O)c(/C=N/O)c1 (centres undefined) | 8.06% (inactive) |
| O=C(NCCc1ccccc1)/C(=C\c1ccc([N+](=O)[O-])cc1)NC(=O)c1ccccc1 | 55.4% (active) |
| CC(=O)Nc1ccc(OCC(O)CN2CCN(c3ccccc3Cl)CC2)cc1 (centres undefined) | -14% (inactive) |
| O=C(Cn1cc(-c2nnnn2-c2ccc(Cl)cc2)c(=O)c2ccccc21)c1ccccc1 | 6.2% (inactive) |
| CCc1ccc2nc3sc(C(=O)Nc4nnc(CC)s4)c(N)c3cc2c1 | -67.7% (inactive) |
| COc1ccccc1C(=O)Nc1ccc(NC(=O)c2ccco2)c(C)c1 | -21.6% (inactive) |
| CN(C)C(CNC(=O)CCCOc1ccccc1)c1ccco1 (centres undefined) | -20% (inactive) |
| COc1ccccc1NC(=O)CC(NCCN(C)C)C(=O)O (centres undefined) | 0.85% (inactive) |
| CCC(C)n1c(-c2cc(OC)c(OC)c(OC)c2)nc2nc3ccccc3nc21 (centres undefined) | 14.5% (inactive) |
| Cc1noc(C)c1C(=O)N1CCOCC1 | -11% (inactive) |
| O=C(c1ccc(Cl)cc1)c1cnc(Nc2ccccc2)s1 | -14.3% (inactive) |
| O=C(Nc1ccccc1)OCc1cn(-c2ccc(Cl)cc2)nn1 | 6.75% (inactive) |
| O=c1c([N+](=O)[O-])cc(C(F)(F)F)cn1Cc1cccc(Cl)c1 | 2.97% (inactive) |
| Cc1cccc(CCNS(=O)(=O)c2ccc(S(=O)(=O)NC3CCCC3)cc2)c1 | -16.4% (inactive) |
| CC1CC(C)CN(S(=O)(=O)c2cccc(C(=O)N3C(=O)c4cccc(N)c4C3=O)c2)C1 (centres undefined) | 24.3% (inactive) |
| CC1(C)Cc2cccc(OCC(N)=O)c2O1 | 0.26% (inactive) |

| SMILES | inhibition |
| --- | --- |
| COc1cc(/C=C2/C(=O)ON=C2C)ccc1OCc1ccccc1F | -10.3% (inactive) |
| N#Cc1nc(-c2ccc(OCc3ccccc3)cc2)oc1NCCCN1CCOCC1 | -11.4% (inactive) |
| CC(=O)NC1(c2cccc(F)c2)CCN(CC(=O)NC(C)C)CC1 | 15.8% (inactive) |
| COc1ccc(-c2nn(-c3ccccc3)cc2C(=O)Nc2nccs2)cc1OC | 3.37% (inactive) |
| COc1ccc(NC(=O)Cn2c(=O)n(Cc3ccco3)c(=O)c3ccccc32)cc1 | 10.4% (inactive) |
| Cc1ccc(NC(=O)COc2ccc(-n3ccnc3)cc2)cc1Cl | 2% (inactive) |
| O=C(NCCOc1ccccc1)c1ccccc1 | -20.9% (inactive) |
| O=c1c2c(nc3nc[nH]n13)CCC2 | 7.34% (inactive) |
| CCOC(=O)c1cc(C#N)c(N2CCCCC2)nc1-c1ccccc1 | 20% (inactive) |
| Cc1nnc(NC(=O)Cn2c(=O)sc3ccccc32)s1 | 12.9% (inactive) |
| COC(=O)c1sccc1NC(=O)CCC1CCCC1 | -8.56% (inactive) |
| Cc1nn(C)cc1C(=O)NNC(=S)Nc1ccc(Cl)cc1 | -11.1% (inactive) |
| COCCCn1c(SCc2cccc(OC)c2)nc2cc(OC)c(OC)cc2c1=N | -12.2% (inactive) |
| CO/N=C(/CS(=O)(=O)c1ccc(Br)cc1)c1ccc(OC)cc1 | 2.77% (inactive) |
| O=S(=O)(NCC1OCCc2ccccc21)c1ccccc1 (centres undefined) | -4.11% (inactive) |
| COc1cccc(N2CCN(C(=O)Nc3ccc4c(c3)NC(=O)CO4)CC2)c1 | 16.5% (inactive) |
| COc1ccc(N2CCN(C(=O)CNC(=O)c3ccc(C(C)(C)C)cc3)CC2)cc1 | -1.88% (inactive) |
| O=C(CCN1CCc2ccccc2C(O)(c2ccccc2)C1)c1ccc2c(c1)OCCO2 (centres undefined) | 16.3% (inactive) |
| O=C1/C(=C\Nc2ccccc2)CCN1c1ncccn1 | 13.5% (inactive) |
| C=CCn1c(N)cc(=O)nc1SCC(=O)Nc1cccc2ccccc12 | 15.4% (inactive) |
| COc1ccc(S(=O)(=O)Nc2ccc3oc(C)c(C(C)=O)c3c2)cc1 | -17.3% (inactive) |
| COC(=O)c1ccc(OCC(=O)NC(C)(C)C)cc1 | 5.58% (inactive) |
| Cc1ccccc1NC(=S)Nc1cccc([N+](=O)[O-])c1 | 34.5% (inactive) |
| COc1ccccc1OCc1nc2ccccc2s1 | 7.18% (inactive) |
